MK inhibit – S. pneumoniae mevalonate kinase inhibition; inhibition, % at 10 µM; AID 555; 65,000 compounds, 0.48% hits; purified MK, PK/LDH-coupled NADH absorbance 340 nm;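 active means ranked among the strongest by inhibition in the single 10 µM screen, a fixed top-ranked set picked for dose follow-up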
Spn DPM-DC inh – inhibitors of Streptococcus pneumoniae diphosphomevalonate decarboxylase | AID 556 | purified DPM-DC, PK/LDH coupled NADH fluorescence | 65,000 compounds, 0.49% hits | calls only at 10 µM;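 active means the 320 compounds with the highest percent inhibition in the single-dose primary screen, excluding strongly autofluorescent ones, cut at about 32% in these data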;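 further: kinetic rate of NADH fluorescence loss reporting ADP formed by the decarboxylase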
NADH enzymes – inhibition of NAD/NADH coupling enzymes, library profiling. coupled PK/LDH NADH assays, four targets. IC50, µM (titrated, usually from 10 µM), for the others: at the highest dose inhibition. 65,000 compounds, 0.02% hits. AID 774;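 active means single-dose screening hits from any of four coupled enzyme assays that gave an IC50 when retested across doses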;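 further: the DPM-DC format reads NADH fluorescence rather than 340 nm absorbance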
A340 absorber – compounds absorbing at 340 nm; 65,000 tested, under 10 active; fold change at 10 µM; AID 708; compound absorbance at 340 nm, fold over control;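 active means at 10 µM dose, initial 340 nm absorbance at least 2 fold that of control wells; inactive means change under 2 fold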;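 further: initial absorbance extrapolated from kinetic A340 decline of NADH oxidation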
Spn PMK inh – inhibitors of Streptococcus pneumoniae phosphomevalonate kinase; purified PMK, PK/LDH-coupled NADH absorbance 340 nm; inhibition, % at 10 µM; 65,000 compounds, 0.49% hits;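 active means top-ranked compounds by inhibition in the single 10 µM screen, taking a fixed number of the strongest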;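 further: 0% = full reaction with DMSO carrier and 100% = background rate without enzyme reaction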
Autofluor 339 – intrinsic fluorescence of library compounds, ex339/em460 – biochemical, MLSMR library, data from DPM-DC assay, artefact control, profiling panel. 65,000 compounds, 5.5% hits. compound autofluorescence, ex339/em460 nm, NADH buffer; active compounds read high; 1 = no-compound wells, NADH background. fluorescence fold increase at 10 µM;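 active means at 10 µM, mean starting fluorescence two-fold or more over control wells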;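 further: signal is the first read of a kinetic run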
The depositor's hits bear a star; i = inactive; . = not tested or not shown; + = active, no number; [ ] = dose if it differs, or a comment. Rows were chosen to be rich in hits. Some 6.5% of all compounds tested hit in one or more screens of this group.

SMILES	MK inhibit	Spn DPM-DC inh	NADH enzymes	A340 absorber	Spn PMK inh	Autofluor 339
CCOC(=O)CCc1c(C)c2ccc(OCc3nn[nH]n3)cc2oc1=O	0.0	.	6.0%	1.13	11.0	3.78*
O=C(c1ccco1)N1CCN(C(=O)c2cnn3c(C(F)(F)F)cc(-c4cccs4)nc23)CC1	7.0	.	6.0%	1.1	5.0	3.63*
O=C(NCc1ccccc1)C1C2C=CC3(CN(Cc4cccnc4)C(=O)C13)O2 (stereo unspecified)	0.0	i	11.0%	0.99	27.0*	0.98
Cc1cccn2c(=O)c3cc(C(=O)NC4CCS(=O)(=O)C4)sc3nc12 (stereo unspecified)	3.0	.	6.0%	1.09	9.0	2.12*
CC1(C)Cc2c(C#N)c(N3CCCC3)nc(-c3ccco3)c2CO1	7.0	.	9.0%	1.05	11.0	2.16*
COc1cc2c(cc1OC)-c1cc(NC3CCCCC3)nc(=O)n1CC2	13.0	i	7.0%	1.11	7.0	1.72
Cc1cc(CN2C(=O)c3ccccc3C2=O)cc(N2CCOCC2)c1	2.0	i	3.0%	1	6.0	1.09
COc1ccc(N(CC(=O)NC(C)(C)C)S(=O)(=O)c2ccccc2)cc1OC	5.0	i	4.0%	1.05	7.0	1.14
c1ccc2c(c1)CCOC2CNCCCN1CCCCC1 (stereo unspecified)	0.0	i	4.0%	1.01	11.0	1.11
N#Cc1nc(COc2ccccc2)oc1N1CCN(c2cccc(Cl)c2)CC1	0.0	i	0.0%	1.07	1.0	1.1
O=C(CSc1nnc2ccccn12)NC(=O)NC1CCCC1	4.0	i	1.0%	1.02	0.0	1.05
Cc1csc2nc(=O)c3ccccc3n12	10.0	.	11.0%	1.03	11.0	3.67*
COc1cc2c(cc1NC(=O)COC(=O)C1CC(=O)N(Cc3ccco3)C1)oc1ccccc12 (stereo unspecified)	0.0	i	5.0%	1.03	16.0	1.66
COc1cccc(OCCCCCN2CCOCC2)c1	3.0	i	1.0%	1.06	0.0	1.08
Cc1cccc(CN(C)CCc2ccccn2)c1	44.0*	i	15.0%	1.09	0.0	1.15
O=C(NCc1ccc(F)cc1)c1cnc2sccn2c1=O	8.0	.	5.0%	1.12	2.0	2.15*
COc1ccc(NC(=O)c2oc3ccccc3c2C)c(OC)c1	4.0	i	2.0%	1.07	0.0	1.06
Cc1ccc2nsnc2c1S(=O)(=O)N1CCN(Cc2ccc3c(c2)OCO3)CC1	8.0	i	5.0%	1.01	12.0	1.02
Cc1ccc(C)c(Cc2c(C)nc3c(C(=O)N4CCOCC4)cnn3c2C)c1	0.0	i	10.0%	1.03	10.0	3.75*
COc1cc2nc(N3CCNCC3)nc(N)c2cc1OC	9.0	.	5.0%	1.09	1.0	3.96*
CCOc1ccc2[nH]c(=O)c(CN(CCc3ccccc3)C(=O)c3cnccn3)cc2c1	0.0	i	5.0%	1.08	16.0	1.39
CC1=C(C(=O)Nc2ccccc2)C(c2ccc3c(c2)OCO3)C2=C(CCCC2=O)N1 (stereo unspecified)	4.0	i	7.0%	1.12	5.0	2.22*
CC(C)OC(=O)CC(=O)CSc1nc2c(cc1C#N)CCCC2	6.0	.	7.0%	1.02	8.0	3.74*
Cc1ccc(-c2cc(C(F)(F)F)n3ncc(C(=O)N4CCN(C)CC4)c3n2)cc1	0.0	i	6.0%	1.08	0.0	1.67
Cn1cc(C(=O)NCCN2CCN(c3ccccc3F)CC2)c2c3ccccc3n(C)c2c1=O	2.0	i	11.0%	1.07	8.0	3.47*
SMILES	MK inhibit	Spn DPM-DC inh	NADH enzymes	A340 absorber	Spn PMK inh	Autofluor 339
COc1nc(-c2ccccc2)ccc1-c1noc(-c2cccs2)n1	0.0	i	1.0%	1.14	4.0	2.24*
CCOCCCn1c(C)nc2c(c1=O)c1nc3ccccc3nc1n2CCC1=CCCCC1	6.0	i	11.0%	1.07	10.0	2.98*
COCC(=O)Nc1c(C(=O)Nc2ccccc2OC)oc2ccccc12	2.0	i	2.0%	1.01	11.0	1.17
N#CCCn1c2ccccc2c2nc3ccccc3nc21	9.0	i	13.0%	1.13	11.0	1.6
c1ccc(OCc2nc(-c3ccccc3)no2)cc1	2.0	i	1.0%	1.01	1.0	1.07
Cc1cc2cc(CNC(=O)Cc3cccs3)ccc2n1C	2.0	i	4.0%	1.03	11.0	1.06
CCc1ccc(C2C3=C(CC(C)(C)CC3=O)Nc3c2c(=O)[nH]c2nc(C)nn32)cc1 (stereo unspecified)	0.0	.	0.0%	1.08	0.0	3.42*
CCOc1ccc2[nH]c(=O)c(CN(Cc3cccs3)Cc3nnnn3C(C)(C)C)cc2c1	8.0	i	5.0%	1.05	7.0	2.38*
Cn1c(=O)c2[nH]c(N3CCOCC3)nc2n(-c2ccccc2)c1=O	14.0	i	11.0%	0.98	18.0	1.14
CCOC(=O)c1[nH]c(C)c(C(=O)OCC)c1C	0.0	i	0.0%	1.04	0.0	1.07
Cc1ccc(C2C3=C(CC(C)(C)CC3=O)N(CCN3CCOCC3)C3=C2C(=O)CC(C)(C)C3)cc1	8.0	+	16.0%	0.99	5.0	3.79*
Cc1c(C(=O)NCC2CCCO2)oc2ccc(S(=O)(=O)N3CCCC3)cc12 (stereo unspecified)	6.0	i	2.0%	1.06	0.0	1.13
COc1ccc(-c2cc(C(F)(F)F)nc(SCC(=O)Nc3cc(C)on3)n2)cc1OC	8.0	.	10.0%	1.08	12.0	3.78*
Cn1ncc(C#N)c1NC(=O)c1nn2cccnc2c1Cl	10.0	i	6.0%	1.07	9.0	1.08
CC1(C)CC(=O)c2cc(OCC(=O)NCCN3CCCc4ccccc43)ccc2O1	0.0	.	7.0%	1.01	14.0	5.04*
COc1ccc2nc3c(cc2c1)c(NC(=O)C1CCCO1)nn3CC(C)C (stereo unspecified)	9.0	.	8.0%	1	7.0	3.71*
Cc1cccc(-c2c3c(=O)n(C)c(=O)n(C)c3cn2-c2ccc(O)cc2)c1	10.0	i	7.0%	1.01	4.0	2.11*
Cc1ccc2cc(CN(CCO)Cc3nnnn3Cc3ccc(F)cc3)c(=O)[nH]c2c1	1.0	i	6.0%	1.02	14.0	1.07
CCCn1cnc2c(c1=O)c1nc3ccccc3nc1n2CCC1=CCCCC1	11.0	i	8.0%	1.02	11.0	2.29*
CC1CCN(CCCNC(=O)c2coc3nc4ccccc4nc23)CC1	7.0	.	3.0%	1.02	10.0	3.35*
Cc1cc(NCCCn2ccnc2)n2c(nc3ccccc32)c1C#N	4.0	.	1.0%	1.01	1.0	3.35*
COc1ccc(-c2noc(-c3ccccc3F)n2)cc1	4.0	i	5.0%	1.03	8.0	1.1
CCOC(=O)c1cnc2c(C)cccc2c1NCc1ccco1	12.0	i	8.0%	1.11	0.0	1.43
COc1cc(S(=O)(=O)N(C)C)ccc1F	5.0	i	3.0%	1	1.0	1.04
CC(=O)c1cc2c(cc1NC(=O)CSc1nc3ccccc3o1)OCO2	11.0	i	15.0%	1.03	7.0	2.37*
